From PubChem BioAssay
HT1080 IDH1KD tx: toxicity to HT-1080 IDH1 knockdown cells (counter line). HT-1080 IDH1 knockdown viability, ATP luminescence, 48 h. Potency, µM (titrated, usually from 46.1 µM), without a hit: at the top dose activity, negative = toxicity, usual class: cytotoxic. 2% of 360,000 active. AID 686971;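 note: potency is the fitted concentration of half-maximal effect; 0% = DMSO wells and -100% = cell-free medium wells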
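% activity derives from luminescence (CellTiter-Glo), normalised to DMSO and no-cell wells. HT-1080-IDH1KD cells, 750/well, had 48 h compound exposure at 37 °C.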
DT40 TDP1 no CPT: qHTS for Inhibitors of human tyrosyl-DNA phosphodiesterase 1 (TDP1): qHTS in cells in absence of CPT | AID 686978, 2013 | 15% of 420,000 active | DT40 Tdp1-/- hTDP1 cells, no CPT, ATP luminescence, 48 h | Potency, µM (titrated, usually from 46.2 µM), for inactives: at the highest dose activity change, negative = growth inhibition, most hits filed as inhibitors; note: potency is the fitted concentration of half-maximal effect; nearly all actives have a fitted effect of over 55% in size
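Cells were dispensed at 400 per well, compounds added by pin tool, plates incubated ≥48 hr at 37 °C, then CellTiter-Glo added for 30 min at room temperature before luminescence reading. Line: DT40 Tdp1-/- complemented with hTDP1; camptothecin omitted.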
HT1080NT lethal: kills 2HG-producing HT-1080-NT fibrosarcoma cells. AID 686970. HT-1080-NT fibrosarcoma viability, CellTiter-Glo ATP luminescence, 48 h. Potency, µM (doses to about 46.1 µM), for inactives: at the highest dose activity, negative = less viability, hits mostly cytotoxic. 1.6% of 360,000 active;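 note: NT is the 2HG producing partner of a matched IDH1 knockdown line; potency is the fitted concentration of half-maximal effect; 0% = DMSO-treated cells and -100% = media-only wells without cells; nearly all actives have a fitted effect of over 55% in size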
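Fibrosarcoma NT cells, 750 per well in 5% FBS RPMI, were exposed to compound for 48 hours. Viability: CellTiter-Glo luminescence.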
DT40 TDP1 CPT: DT40-hTDP1 cell growth loss with CPT. chicken DT40 Tdp1-/-;hTDP1 cells + 20 nM CPT, ATP luminescence, 48 h. Potency, µM (titrated, usually from 46.2 µM), without a hit: at the top dose activity change, negative = growth inhibition, hits mostly inhibitors. 12% of 420,000 active. AID 686979; note: potency is the fitted concentration of half-maximal effect; nearly all actives have a fitted effect of over 55% in size
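Chicken DT40 Tdp1-/- cells stably complemented with human TDP1 were seeded at 400 cells/well in medium containing 20 nM camptothecin, exposed to pin-transferred compounds, and grown at 37 °C for at least 48 hr. Viability was read as ATP luminescence.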
IL1B secr inh: inflammasome signaling inhibition, IL-1 beta readout; THP-1 LPS/ATP IL-1B secretion, AlphaLISA, 16 h; stronger effect = lower value; activity change, % at 57.5 µM; 4.7% of 360,000 active; AID 743279; in the data active = activity change below about -50%; inconclusive = mostly about -30% to -49%
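THP-1 cells pretreated 1 hr with compounds (up to 57.5 uM final), then stimulated with LPS (250 ng/mL final) plus ATP (1.25 mM final); secreted IL-1B measured by AlphaLISA after 16 hr, decreased signal indicating inhibition.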
12-LOX inh: ALOX12 (human) lipoxygenase inhibition. P18054. purified 12hLO, xylenol orange hydroperoxide absorbance. Potency, µM (highest dose often 108 µM), inactives show top-dose activity change, negative = inhibition, usual class: inhibitors. 1.1% of 580,000 active. AID 1671190; note: potency is the fitted concentration of half-maximal effect
Target sequence (P18054 whole entry, looked up): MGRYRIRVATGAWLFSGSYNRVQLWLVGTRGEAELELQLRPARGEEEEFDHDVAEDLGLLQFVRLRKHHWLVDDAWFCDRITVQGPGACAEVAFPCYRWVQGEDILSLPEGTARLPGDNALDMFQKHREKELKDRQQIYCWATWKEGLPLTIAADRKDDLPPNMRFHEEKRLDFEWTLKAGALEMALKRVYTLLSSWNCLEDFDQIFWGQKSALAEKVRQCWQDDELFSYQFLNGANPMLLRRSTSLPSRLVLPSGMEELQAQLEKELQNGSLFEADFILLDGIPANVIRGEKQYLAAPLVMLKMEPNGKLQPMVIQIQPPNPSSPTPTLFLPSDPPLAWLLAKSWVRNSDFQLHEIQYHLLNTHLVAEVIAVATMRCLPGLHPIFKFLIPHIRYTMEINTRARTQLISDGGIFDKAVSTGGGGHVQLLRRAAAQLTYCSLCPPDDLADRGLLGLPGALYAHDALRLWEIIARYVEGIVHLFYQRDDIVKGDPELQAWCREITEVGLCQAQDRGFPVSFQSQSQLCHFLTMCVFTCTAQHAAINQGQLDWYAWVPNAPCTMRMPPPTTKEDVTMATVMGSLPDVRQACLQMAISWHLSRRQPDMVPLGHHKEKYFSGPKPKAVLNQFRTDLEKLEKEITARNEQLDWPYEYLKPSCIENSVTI
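Hydroperoxide product was detected by ferrous iron/xylenol orange as the 573 to 405 nm absorbance ratio. Arachidonic acid at 40 uM (final) was turned over for 30 min at room temperature by 150 nM human 12hLO, pH 7.0 Hepes buffer, after 15 min compound preincubation.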
* hit, by the source's call; ? = inconclusive; . = no result given; [ ] = dose if it differs, or a comment. The sample as a whole holds a higher share of hits than the screen did. Unless noted, calls come from the whole dose curve; as a rule, active = well fitted curve in the direction sought with a large enough effect; inconclusive = small, poorly fitted or top-dose-only effect, or another doubt; inactive = no such curve, though single readings can be large; an effect the other way counts as inactive or inconclusive. Unless noted, % is set by controls: 0 for no effect and ±100 for the full control effect.

SMILES | HT1080 IDH1KD tx | DT40 TDP1 no CPT | HT1080NT lethal | DT40 TDP1 CPT | IL1B secr inh | 12-LOX inh
Cc1cccc(C(=O)N[C@H]2CC[C@@H](n3cc(C(=O)N4CCCC4)nn3)CC2)c1 | . | -7.2% | . | 23.0%[9.04 µM] | . | -6.0%
CCCCOc1ccc(CN(CCO)CCO)cc1[N+](=O)[O-] | -6.3% | -2.2% | 2.4% | 18.4µM* | -12.7 | -23.9%
COc1ccc(CCNC(=O)CN(c2cc(C)cc(C)c2)S(=O)(=O)c2c(C)noc2C)cc1OC | 17.7% | 18.4µM* | 10.9% | ? | -3.6 | 9.7%
COc1ccc(C(=O)OCC(=O)c2cc(OC)ccc2OC)cc1 | . | . | . | . | . | 3.0%
C#Cc1cccc(C(=O)NCc2nc(-c3cccc(NC(=O)c4ccccn4)c3)oc2C)c1 | . | 23.1µM* | . | ? | . | 5.8%
O=C(NNC(=O)c1ccccc1F)c1cccc(S(=O)(=O)N2CCc3ccccc32)c1 | 0.0% | 10.3µM* | -9.1% | 18.4µM* | 39.2 | -8.3%
COc1cc(NC(=O)Cc2ccc(S(=O)(=O)N3CCOCC3)s2)c(OC)cc1Cl | -15.0% | 20.6µM* | -4.0% | ? | 11.8 | -13.4%
O=c1c2ccsc2ncn1Cc1ccc(Cl)cc1 | -6.7% | 18.4µM* | -12.4% | ? | -2.4 | 145.5%
CCOC(=O)C1CCCN(C(=O)CSc2ccc(Br)cc2)C1 (configuration not stated) | -5.7% | 18.4µM* | 11.0% | 13µM* | -8.4 | .
CNC(=O)[C@@H]1CN(C(=O)COc2ccc(Cl)cc2C)C[C@H]1COC | . | . | . | . | . | 53.8%
Cn1cnnc1SCc1ccc(C(=O)NN)cc1 | -1.3% | -2.8% | -0.4% | 12.8% | -0.5 | 9.6%
OCC(O)C(O)C(O)C(O)C(O)CO (configuration not stated) | . | 11.3% | . | -4.2% | . | .
CCN(CC)S(=O)(=O)c1cccc(-c2nnc(SCCOc3ccc(Cl)cc3)o2)c1 | ? | ? | -3.4% | 23.1µM* | -9.8 | -1.1%
O=C(COc1ccc(-c2ccccc2)cc1)N/N=C/c1cc(O)ccc1Br | ? | 16.4µM* | -8.9% | ? | -95.0* | -0.2%
N#CCOc1ccc2[nH]cc(C(C(=O)O)N3CCN(Cc4ccccc4)CC3)c2c1 (configuration not stated) | . | . | . | . | . | -14.7%
O=C(/C=C/c1ccc(-c2ccccc2Cl)o1)c1ccc2ccccc2c1 | . | . | . | . | . | 1µM*
CCCC(=O)N1CCN(c2ccc(NC(=O)c3cc4ccccc4o3)cc2Cl)CC1 | 20.6µM* | 3.66µM* | 18.4µM* | 3.26µM* | -110.9* | 120.0%
CN1/C(=C/C=C(/C#N)C(N)=O)C(C)(C)c2ccccc21 | 5.8µM* | 3.26µM* | 5.8µM* | 2.59µM* | -7.4 | -29.6%
CCOc1ccc(NC(=O)CCSc2ccc(C)cc2)cc1 | 10.8% | 16.4µM* | 11.2% | ? | 0.0 | -27.7%
COCCN1CCC(N2CCN(S(=O)(=O)c3cccc(C)c3)CC2)C1=O (configuration not stated) | . | . | . | . | . | 72.9%
CN(Cc1ccccc1)C(=O)COc1ccc(N(C)S(=O)(=O)c2ccc(F)cc2)cc1 | -0.6% | 14.6µM* | -14.1% | 16.4µM* | 0.0 | -4.5%
COc1ccc(-c2cc(=O)oc3cc(OCC(C)=O)ccc23)cc1 | 1.0% | -24.1% | 0.6% | -24.3% | -0.8 | 1.2%
COCCNC(=O)c1ccc2c(c1)nc(C)n2-c1cccc(F)c1 | -0.6% | -5.9% | -4.3% | -9.3% | -7.5 | 0.0%
CCOC(=O)c1[nH]c(C)c(C(=O)Nc2ccc(Cl)cc2)c1C | 8.7% | -10.8% | 5.8% | 8.6% | 14.1 | 7.4%[57.4 µM]
O=C(Nc1ccc(F)c(F)c1)c1ccc(-c2ccccc2)cc1 | . | . | . | . | . | 0.7%
NC(=S)c1ncc(C(F)(F)F)cc1Cl | -5.5% | 7.0% | 6.8% | 4.4% | 11.4 | 33.8%
O=C(O)CCCC(=O)Nc1ccc(C(=O)NCc2cccnc2)cc1 | 4.9% | -6.0% | 4.1% | -4.2% | 2.3 | 0.0%
